Inconclusive results are not listed. A call without a number means that no potency is given here. Calls of active or inactive are those of the source. Calls follow the shape of the dose curve; as a rule, active = well fitted cell-killing curve with a large enough effect in the repeat runs; inconclusive = weak or mixed curves; inactive = no such curve, though single readings can be large or run the other way.
Potency is read from the fitted curve at half-maximal effect.

The nature of the assay: qHTS assay for identifying genotoxic compounds that show differential cytotoxicity against isogenic chicken DT40 cell lines with known DNA damage response pathways - Rad54/Ku70 mutant cell line (AID 743015). Also: nearly all actives have a fitted effect of over 60% in size. Particulars: DT40 Rad54/Ku70 mutant viability, CellTiter-Glo, 40 h; series mostly up to 66.8 µM. Background: Quantitative high-throughput screening tests each substance at several concentrations.
Regarding `COc1ccc2c(c1)c1c3n2CCN(C)C3=NCC1`, the Potency is 23.7 µM (active).
Take `Cc1ccc(C)c([N+](=O)[O-])c1`: the Potency entry is “inactive”.
The result for `O=C(O)CNC(=O)CNC(=O)CNC(=O)CSC(=O)c1ccccc1` reads “inactive”; that for `OCC(O)CN1CCN(c2ccccc2)CC1` (stereo not given), “inactive”.
Consider `NCC1(Cc2noc(=O)[nH]2)CCCCC1`, for which the Potency result is “inactive”.
With `OCCN1CCOCC1`, the Potency result was “inactive”.
In the case of `CCC(C)C(C)=O` (stereo not given), the Potency result was “inactive”.
As for `Cc1ccnc(N)c1`, the figure is 48.6 µM (active); as for `CCCCOC(=O)[C@H](C)O`, “inactive”.
For the molecule `O=C(NCN1CCOCC1)c1cnccn1`, the Potency result is “inactive”.
On to `C=C(C)[C@@H]1CC=C(C)C(=O)C1`, for which the Potency entry is “inactive”.
With `COC(=O)c1ccccc1C(=O)O`, the Potency result was “inactive”.
Regarding `c1ccc(-c2nn[nH]n2)cc1`, the Potency result is “inactive”.
Regarding `O=Cc1ccccc1Cl`, the Potency entry was “inactive”.
Take `OCC1(CO)COCOC1`: the Potency entry was “inactive”.
The result for `C=CCSSCCC` reads “inactive”; that for `CC(C)c1ccc(C=O)cc1`, “inactive”.
On to `CC(=O)CC(=O)OC(C)(C)C`, for which the Potency entry is “inactive”.
As for `O=C(O)CONC(=O)c1ccccc1`, the entry is “inactive”; as for `CCCCCCCCCCCCCBr`, “inactive”.
For the molecule `CC1CC(=O)CC(C)(C)C1` (stereo not given), the Potency entry was “inactive”.
As for `c1ccc2cnccc2c1`, the figure is 54.5 µM (active).
Take `ONc1ccccc1`: the Potency entry was “inactive”.
With `O=C(Cl)c1ccccc1[N+](=O)[O-]`, the Potency result was “inactive”.
Regarding `Cn1c(=O)c2[nH]c(Br)nc2n(C)c1=O`, the Potency entry was “inactive”.

These data come from PubChem BioAssay (Tox21).
